# Sampled rows, rich in hits. Any-hit rate of the full collection: about 21%.
# MRP1 act: MRP-1 activation | 140,000 tested, 0.61% active | AID 799 | H69AR cells + doxorubicin, viability rescue, CellTiter-Glo | viability increase, % at 10 µM;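 active = viability gain under doxorubicin at or above a set limit, the compound median plus 3 SD, cut at about 4.7% in these data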;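 note: MRP-1 overexpressing cells given doxorubicin 25 µM after compound pretreatment; 18-22 h compound pretreatment then 72 h with doxorubicin before readout; 0% = doxorubicin-only wells and 100% = vehicle-treated cells without doxorubicin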
# CYP2C19 inh: inhibitors of human CYP2C19; P33261; CYP2C19 Supersomes, luciferin-H EGE luminescence, 30 min; inhibition, % at 5 µM; 96,000 tested, 21% active;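 active = CYP2C19 inhibition above a set limit at 5 µM in the primary screen, cut at about 50% in these data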;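 note: plate controls were negative control wells for no effect and 2.5 mM tranylcypromine positive control for full effect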
# Target sequence (P33261 whole entry, looked up): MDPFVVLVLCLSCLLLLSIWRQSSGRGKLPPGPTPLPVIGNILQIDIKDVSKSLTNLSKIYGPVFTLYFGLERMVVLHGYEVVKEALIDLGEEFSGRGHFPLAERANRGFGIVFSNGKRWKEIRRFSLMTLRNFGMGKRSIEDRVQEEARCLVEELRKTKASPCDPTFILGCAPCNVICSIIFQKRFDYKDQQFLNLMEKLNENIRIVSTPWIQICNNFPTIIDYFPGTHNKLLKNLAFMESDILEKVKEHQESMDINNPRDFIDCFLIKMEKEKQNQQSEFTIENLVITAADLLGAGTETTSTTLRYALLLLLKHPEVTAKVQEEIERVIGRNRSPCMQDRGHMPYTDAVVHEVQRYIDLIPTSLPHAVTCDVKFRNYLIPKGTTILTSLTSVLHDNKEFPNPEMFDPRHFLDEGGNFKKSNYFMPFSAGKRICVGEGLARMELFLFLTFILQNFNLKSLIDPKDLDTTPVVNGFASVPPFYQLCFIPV
# MRP reversal: MRP-mediated drug resistance reversal. H69AR cells + 2 uM doxorubicin, CellTiter-Glo, 72 h. differential viability (reversal), % at 10 µM. 85,000 tested, 0.04% active. AID 602;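 active = viability drop by adding the cancer drug above about 55%, with treated viability meeting a 40% cutoff, limit read from the data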;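 note: viability without doxorubicin minus viability with 2 µM doxorubicin for each compound; larger differential means the compound sensitizes cells more to doxorubicin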
# CYP2C19 act: cytochrome P450 2C19 (human) activation | activation factor at 5 µM | AID 1025 | P33261 | recombinant CYP2C19, luciferin-H EGE luminescence; hits give high values; 0 = fully inhibited enzyme, 1 = untreated enzyme | 96,000 tested, under 10 active;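 active = activation factor of at least 2 at 5 µM in the primary screen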;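 note: 0 = wells with 2.5 mM tranylcypromine and 1 = vehicle-only wells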
# CYP2C9 inh: human CYP2C9 inhibition. inhibition, % at 5 µM. CYP2C9 Supersomes, luciferin-H conversion, luminescence. P11712. 96,000 tested, 20% active;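 active = blocking of liver enzyme CYP2C9 beyond about 50% at 5 µM, limit read from the data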
# CYP2C9 act: increases human cytochrome P450 2C9 activity. P11712. recombinant CYP2C9, luciferin-H conversion, luminescence; hits give high values; factor 1 = untreated enzyme, 0 = blocked. activation factor at 5 µM. 96,000 tested, 1.4% active;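 active = activation factor of 2 or more for CYP2C9 at a 5 µM dose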;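 note: 0 = sulfaphenazole-blocked wells and 1 = vehicle-only wells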
# Starred values were filed as active, the others as inactive; x = not tested or not shown.
SMILES,MRP1 act,CYP2C19 inh,MRP reversal,CYP2C19 act,CYP2C9 inh,CYP2C9 act
CCCCn1c(SCC(=O)Nc2cccc(C)n2)nnc1-c1ccco1,0,87*,14,0.1,96*,0
COc1ccc(OC)c(NC(=O)C2CC(=O)N(c3ccccc3)C2)c1 (configuration not stated),-1,29,-5,0.7,31,0.7
O=C(O)c1cc(-c2ccccc2)nc2ccccc12,-1,x,-5,x,x,x
Cc1ccc(OCC(=O)Nc2cc(S(=O)(=O)N3CCCCC3)ccc2C)c([N+](=O)[O-])n1,0,x,x,x,x,x
CCOc1ccc(NC(=O)N[C@@H](CCSC)C(=O)OC)cc1,-1,-18,-9,1.2,-13,1.1
CC(C)CCn1c(Oc2ccccc2Cl)nc2c1c(=O)n(C)c(=O)n2C,-4,5,28,0.9,85*,0.2
OCCNc1nc(N2CCN(Cc3ccccc3)CC2)nc2ccccc12,-1,25,10,0.8,54*,0.5
COc1cc(C(=O)Nc2ccccc2C2COC(=O)C2=N)cc(OC)c1OC (configuration not stated),-3,x,x,x,x,x
COc1cc(C(=O)NCc2cn3ccsc3n2)cc(OC)c1OC,x,x,16,x,x,x
CCOc1cccc2c1OC1(C)CC2NC(=O)N1c1cccc(Cl)c1 (configuration not stated),2,28,16,0.7,37,0.6
COc1ccc(NS(=O)(=O)c2ccc(OC)c(NC(=O)CCC3CCCC3)c2)cc1,-1,x,x,x,x,x
O=c1ccc2cc(S(=O)(=O)Nc3ccc(F)cc3)ccc2o1,2,98*,13,0,46,0.5
COC(=O)c1cc2occc2n1Cc1nc(-c2ccc(Cl)cc2)oc1C,-2,x,x,x,x,x
O=C(NCC(=O)N(Cc1cccs1)C(C(=O)NC1CCCCC1)c1ccco1)c1ccco1 (configuration not stated),-1,x,9,x,x,x
COc1ccc(N(CC(=O)NC(C)(C)C)S(=O)(=O)c2ccccc2)cc1OC,0,7,16,0.9,10,0.9
CCN(CC(=O)NC)S(=O)(=O)c1ccc(C)cc1,-1,21,7,0.8,-30,1.3
c1ccc(C(CN2CCOCC2)c2ccccc2)cc1,-4,58*,16,0.4,15,0.8
O=C(Nc1ccc(OC(F)F)c(Cl)c1)c1cccc(OC(F)F)c1,-2,88*,x,0.1,11,0.9
O=C(Nc1nc(-c2ccccc2)cs1)C1CCCO1 (configuration not stated),-1,62*,15,0.4,54*,0.5
Cc1ccc(C(=O)NCc2ccco2)cc1Br,-1,70*,12,0.3,-32,1.3
CC(C)OC(=O)CN1C(=O)C(C)(C)Oc2ccc(C(=O)NC3CC3)cc21,0,12,9,0.9,34,0.7
C=CCOC(=O)C1=C(C)NC(=O)NC1c1cn(-c2ccccc2)nc1-c1cccs1 (configuration not stated),-5,68*,2,0.3,79*,0.2
O=C(Nc1ccc2c(c1)oc1ccccc12)N1CCOCC1,0,36,4,0.6,12,0.9
Cc1ccc(C(=O)NCC(=O)N2CCN(c3ncccn3)CC2)s1,-3,42,-20,0.6,72*,0.3
O=C1C2C(C(=O)N1CCc1ccccc1)C1C=CC2C12CC2 (configuration not stated),1,92*,28,0.1,29,0.7
SMILES,MRP1 act,CYP2C19 inh,MRP reversal,CYP2C19 act,CYP2C9 inh,CYP2C9 act
CC1(C)NC(=O)N(CCCCOc2ccc(Cl)cc2)C1=O,2,86*,10,0.1,44,0.6
CCOC(=O)C/C(C)=N/NC(=O)CN(c1ccc(Br)cc1)S(=O)(=O)c1ccccc1,-1,x,x,x,x,x
CCSC1=C(C#N)C(c2cccc(O)c2)CC(=O)N1 (configuration not stated),-2,11,25,0.9,-2,1
COc1ccc(C)cc1NC(=O)CN1CCN(c2ccccc2F)CC1,-2,70*,5,0.3,34,0.7
CCOc1ccccc1-c1nc(-c2cc3ccccc3nc2OC)no1,-2,6,-20,0.9,0,1
CCOc1ccc(OCC)c(-c2c(=O)n(OCc3ccc(C(C)(C)C)cc3)c3ccccc3[n+]2[O-])c1,6.6*,88*,x,0.1,52*,0.5
COc1ccccc1OCC(=O)Nc1ccccc1C(=O)NCc1ccco1,-3,x,5,x,x,x
O=S(=O)(c1ccc2c(c1)oc1ccccc12)N1CCOCC1,-1,10,7,0.9,-42,1.4
O=C(CN1C2=NCCN2c2ccccc21)c1ccc(Br)s1,-5,x,x,x,x,x
COC(=O)c1ccccc1NC(=O)C1CCCN(S(=O)(=O)c2ccc(F)cc2)C1 (configuration not stated),-2,90*,1,0.1,80*,0.2
CCCCOCCCNC(=O)COc1ccccc1,-1,30,3,0.7,6,0.9
Cc1ccc(OC(=O)CCC(=O)N2CCc3ccccc32)cc1,-1,-1,2,1,-18,1.2
CCOC(=O)c1oc2ccccc2c1NC(=O)c1cccc(OC)c1,2,17,1,0.8,28,0.7
CCCCCc1ccc(S(=O)(=O)NCCc2ccncc2)cc1,-1,100*,8,0,97*,0
CS(=O)(=O)N(Cc1ccccc1)c1ccc(C(=O)N2CCOCC2)cc1,0,8,6,0.9,27,0.7
COCCOC(=O)C1=C(N)OC2=C(C(=O)CC(C)(C)C2)C1c1cccnc1 (configuration not stated),0,27,16,0.7,16,0.8
O=C(COc1ccc2ccccc2c1Br)NNC(=O)Nc1ccccc1,0,28,x,0.7,-45,1.4
O=C(NC(NC(=S)Nc1ccccc1C(=O)O)C(Cl)(Cl)Cl)c1ccco1 (configuration not stated),-2,x,x,x,x,x
Cc1c(C#N)c2ccccc2n1CC(=O)N1CCCC1,-2,-6,20,1.1,-8,1.1
O=C(CCC(=O)N(c1ccc(F)cc1)C(C(=O)NC1CCCC1)c1ccncc1)Nc1cccnc1 (configuration not stated),-2,x,-24,x,x,x
FC(F)(F)c1cccc(N2CCN(CC3CC=CCC3)CC2)c1 (configuration not stated),-3,80*,2,0.2,-12,1.1
Brc1ccc(-c2csc(-c3ccncc3)n2)cc1,-1,x,x,x,x,x
Cc1ccccc1OCCCC(=O)Nc1ccccc1C(F)(F)F,-3,32,x,0.7,-122,2.2*
O=C(COC(=O)CC(c1ccccc1)c1ccccc1)Nc1c(F)cccc1F,-1,x,x,x,x,x
CC1CC(C)CN(C(=O)CSc2nc(Cc3cccs3)nc3ccccc23)C1 (configuration not stated),-2,28,x,0.7,72*,0.3
